A selection: hits, their analogues and other compounds. The true share with any hit is near 3.8%.
Shn3 inh set2 = inhibitors of Schnurri-3 3'UTR reporter in osteoblasts; Clone20 osteoblast Shn3 3'UTR firefly luciferase, 24 h; inhibition, % at 12.5 µM; 360,000 tested, 0.52% active;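 active means mean inhibition of at least 75% with every replicate also reaching 75%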;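 further: 0% = median of neutral control wells and 100% = pilot-screen positive control compound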
Mdm2 MdmX PPI = inhibitors of human Mdm2/MdmX interaction; O15151+Q00987; SaOS-2 split-luciferase Mdm2/MdmX complementation, luminescence; inhibition, % at 8 µM; 330,000 tested, 3% active;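 active means inhibition of at least 50% at 8 µM in the primary screen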
Target sequence (O15151 whole entry, looked up): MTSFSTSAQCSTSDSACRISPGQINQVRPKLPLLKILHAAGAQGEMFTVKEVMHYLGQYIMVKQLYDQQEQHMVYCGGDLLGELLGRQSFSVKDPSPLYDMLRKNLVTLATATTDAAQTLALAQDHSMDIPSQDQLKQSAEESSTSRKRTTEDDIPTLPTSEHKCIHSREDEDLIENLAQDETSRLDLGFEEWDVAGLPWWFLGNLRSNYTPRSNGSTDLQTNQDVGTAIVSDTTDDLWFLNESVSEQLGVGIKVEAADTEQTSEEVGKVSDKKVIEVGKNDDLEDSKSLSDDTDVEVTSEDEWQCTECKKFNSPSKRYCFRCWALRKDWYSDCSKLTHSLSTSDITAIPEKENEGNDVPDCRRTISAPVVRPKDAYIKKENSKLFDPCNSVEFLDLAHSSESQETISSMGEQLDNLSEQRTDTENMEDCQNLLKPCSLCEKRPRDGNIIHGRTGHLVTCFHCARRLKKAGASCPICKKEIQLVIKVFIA
Target sequence (Q00987 whole entry, looked up): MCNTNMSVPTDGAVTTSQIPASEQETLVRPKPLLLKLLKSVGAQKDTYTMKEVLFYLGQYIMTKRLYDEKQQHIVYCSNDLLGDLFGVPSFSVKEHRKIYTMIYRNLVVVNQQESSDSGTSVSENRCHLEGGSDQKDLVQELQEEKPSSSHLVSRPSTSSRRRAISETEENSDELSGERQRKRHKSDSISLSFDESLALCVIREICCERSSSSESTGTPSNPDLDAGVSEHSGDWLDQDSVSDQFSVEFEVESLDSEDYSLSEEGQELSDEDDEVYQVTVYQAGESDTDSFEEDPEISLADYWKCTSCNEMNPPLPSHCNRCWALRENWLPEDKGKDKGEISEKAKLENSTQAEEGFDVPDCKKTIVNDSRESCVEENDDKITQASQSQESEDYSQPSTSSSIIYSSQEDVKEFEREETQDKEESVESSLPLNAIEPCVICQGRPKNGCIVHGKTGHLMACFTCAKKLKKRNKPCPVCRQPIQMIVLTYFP
697 NFkB inh = inhibitors of the PMA/ionomycin-induced NF-kB reporter in 697 B cells; 330,000 tested, 0.33% active; inhibition, % at 4 µM; 697 B-cell NF-kB luciferase reporter, 16 h; in the data active means inhibition above about 35%
Gli-Sufu block = Gli-Sufu pathway antagonism. inhibition, % at 5 µM. 340,000 tested, 0.74% active. Sufu-KO-LIGHT fibroblasts, Gli luciferase reporter luminescence;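 active means inhibition above about 55%, limit read from the data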;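 further: 0% = DMSO-treated cells and 100% = wells with medium but no cells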
Jurkat NFkB inh = lowers PMA/ionomycin-induced NF-kB signal in Jurkat cells. PMA/ionomycin-induced NF-kB luciferase reporter, luminescence. inhibition, % at 4 µM. 330,000 tested, 0.53% active. AID 435003; in the data active means inhibition above about 50%
Mdm2 MdmX conf = human Mdm2/MdmX binding inhibition, confirmed; shares compounds with Mdm2 MdmX PPI; luminescent assay; inhibition, % at 8 µM; 10,000 tested, 55% active; in the data active means inhibition above about 40%
FLuc counter = counter-screen for Mdm2/MdmX inhibitors: full-length luciferase; shares compounds with Mdm2 MdmX PPI; SaOS-2 full-length luciferase counterscreen, luminescence; inhibition, % at 8 µM; 6,200 tested, 77% active; AID 504607;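 active means mean inhibition at 8 µM reaching about 37%, which flags the compound as non-specific, limit read from the data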;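 further: p53-null SaOS-2 cells with luciferase driven by a doxycycline-inducible promoter; compound on cells about two nights before reading with doxycycline added after day one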
An asterisk follows results filed as active; . = no result shown.

SMILES	Shn3 inh set2	Mdm2 MdmX PPI	697 NFkB inh	Gli-Sufu block	Jurkat NFkB inh	Mdm2 MdmX conf	others
CCS(=O)(=O)c1ccc(N=Nc2ccc(O)c3ncccc23)c(OC)c1	95*	75*	-4	6	16	69*	FLuc counter=32
Cc1ccc([C@@H]2CC(=O)[C@@H]3CN(S(=O)(=O)c4ccc(C)cc4)[C@H](c4ccc(Cl)cc4)C[C@@H]3N2S(=O)(=O)c2ccc(C)cc2)cc1	8	.	.	.	.	.
CC(C)/C=C/C(=O)N1CCCC(N2CCN(c3ccccc3F)CC2)C1 (stereo not given)	-1	22	0	43	-4	.
Cc1ccc(CN2C(=O)C(=O)c3cc(C)ccc32)cc1	-5	67*	7	0	3	-12
O=C(N/N=C/c1sc2ccccc2c1O)c1cccc2ccccc12	70	.	.	25	.	.
O=c1c([N+](=O)[O-])c(N2CCCCCC2)c2ccccc2n1-c1ccccc1	-2	-1	12	15	7	.
COc1ccc(OCC(=O)Nc2nnc(C)s2)cc1	7	2	4	4	-11	.
C=CCC[C@H](Cc1ccc(F)cc1)C(=O)O[C@H](CNC(=O)[C@@H](CC=C)CC(=O)N(CCO)Cc1ccccc1)c1ccccc1	39	63*	-8	8	0	32
CCCCN1C(=O)/C(=C/C=C2\Oc3ccccc3N2CC)SC1=S	13	.	.	6	.	.
OC(CNCc1cccnc1)COc1ccc2ccccc2c1 (stereo not given)	9	3	-4	16	3	.
Cc1ccc(C(=O)c2c(C)oc3c2C(=O)C(=O)c2ccccc2-3)cc1	96*	97*	11	-5	-10	99*	FLuc counter=42*
Cc1ccc(C(=O)N/N=C\c2ccccc2[N+](=O)[O-])cn1	-90	.	.	-44	.	.
C[C@H](CO)N1C[C@H](C)[C@@H](CN(C)S(=O)(=O)c2cccs2)Oc2c(NC(=O)CCC(F)(F)F)cccc2C1=O	7	16	15	-1	3	.
O=C(CN(C(=O)CCC(=O)Nc1ccccn1)c1ccccc1F)NCc1ccc2c(c1)OCO2	1	-14	6	-8	-5	.
CCC(C)[C@H]1CNC(=S)N1CCc1cccc2ccccc12 (stereo not given in full)	-1	-8	1	6	8	.
COc1cc(/C=C/[N+](=O)[O-])ccc1OC(=O)c1cc2ccccc2oc1=O	11	51*	-12	14	-10	3
CCOC(=O)c1cnc(-n2nc(C)cc2C)nc1NCCc1ccccc1	46	16	-27	29	-6	.
CC1=CC(C)(C)N(S(=O)(=O)c2ccc(C)cc2)c2ccccc21	73	64*	17	9	34	64*	FLuc counter=88*
COc1ccc(NC(=O)CN(C)C2CCCCC2)c([N+](=O)[O-])c1	-8	8	5	1	2	.
C[C@H]1CN=C(N(C)C)N1CCCCc1ccccc1	48	4	0	2	1	.
CCN(C(=O)c1cc2c(=O)[nH]c3ccc(C)cc3c2s1)c1ccc(F)cc1	5	48	-17	11	-11	.
O=S(=O)(CC(CN1CCCCC1)N1CCCCC1)c1ccccc1 (stereo not given)	-15	72*	18	22	4	66*	FLuc counter=17
C=CCn1c(SCC(=O)Nc2ccc(F)cc2F)nc2c([nH]c3ccccc32)c1=O	2	65*	-10	0	2	52*	FLuc counter=27
COC(=O)[C@@]1(C)[C@H]2C(=O)N(Cc3ccccc3)C(=O)[C@H]2[C@H]2CN=C(SCc3ccc(C#N)cc3)N21	-12	71*	-16	-4	.	70*	FLuc counter=51*
c1ccc(Cn2nnc(CNc3ccccc3)c2-c2c(CNc3ccccc3)nnn2Cc2ccccc2)cc1	34	13	-9	9	14	.
SMILES	Shn3 inh set2	Mdm2 MdmX PPI	697 NFkB inh	Gli-Sufu block	Jurkat NFkB inh	Mdm2 MdmX conf	others
Cc1ccc(C)c2c1CCCC2=O	7	.	.	.	.	.
OCCN1CCN(c2nc(-c3ccccc3)nc3c2oc2ccccc23)CC1	-22	54*	-6	-3	-11	38	FLuc counter=54*
Cc1cccc(NC(=O)c2cc(-c3ccc(C)c(C)c3O)n[nH]2)c1	-37	53*	5	-44	-42	-37
O=C(NC(NCC1CCCO1)C(Cl)(Cl)Cl)c1cccc2ccccc12 (stereo not given)	22	55*	-23	0	-6	29
CN1CCN(c2nc3ccccc3nc2C(C#N)C(=O)OC2CCCCC2)CC1 (stereo not given)	0	51*	13	10	6	31	FLuc counter=84*
COc1ccccc1N(CC(=O)NCCSc1ccc(Cl)cc1)S(C)(=O)=O	-13	-18	17	-4	-2	.
COc1ccc(CCNC(=O)c2nnn(-c3ccc4c(c3)OCCO4)c2N)cc1OC	47	80*	-37	49	31	79*	FLuc counter=38*
CCN1CCN(c2ccc(S(=O)(=O)N3CCCCC3)cc2NC(=O)/C=C/c2cccc(OC)c2OC)CC1	-10	75*	-9	21	-1	50*	FLuc counter=77*
O=C(Oc1c(CN2CCOCC2)cc(Cl)c2cccnc12)c1cccs1	45	65*	-11	9	18	43*	FLuc counter=43*
Cc1ccc(Cl)cc1N1CCN(C(=O)c2noc(C(C)C)c2[N+](=O)[O-])CC1	1	68*	-10	-1	2	64*	FLuc counter=37*
N=c1n(Cc2ccc(Cl)cc2)c2ccccc2n1CC(O)COc1ccccc1 (stereo not given)	86*	88*	-13	53	19	37	FLuc counter=88*
CCN(C[C@H]1N[C@@](CC)(C(=O)OC)[C@H]2C(=O)N(Cc3ccccc3)C(=O)[C@@H]12)C(=O)Nc1ccc(Cl)cc1	5	60*	-8	5	-3	62*	FLuc counter=58*
COc1ccc(/C=C2\CCOC2=O)cc1	1	21	-3	4	-1	.
Cc1cc(C(=O)CCl)c(C)n1CCc1ccc(F)cc1	70	92*	22	-3	25	62*	FLuc counter=34
O=C(CN(Cc1ccc(Cl)cc1)C(=O)c1csnn1)NCc1ccccc1	-9	-12	-14	3	13	.
CCN1CCN(c2cc(C)c3cc(NC(=S)N4CCN(c5ccccc5)CC4)ccc3n2)CC1	17	100*	-20	2	-15	44*	FLuc counter=52*
Cn1c(N)c(C(=O)CSc2nc3ccccc3c(=O)n2CCCN2CCOCC2)c(=O)n(C)c1=O	-1	24	13	6	4	.
CCOc1ccc(C2=CSC3=NCCN23)cc1[N+](=O)[O-]	6	6	-5	19	-8	.
COc1cc(OC)c2c(-c3cccc(-c4ccc(C(C)=O)cc4)c3)cc(=O)oc2c1	-4	69*	-36	12	.	68*	FLuc counter=71*
